Screens deposited in PubChem by National Center for Advancing Translational Sciences (NCATS).
A selection: hits, their analogues and other compounds. The true share with any hit is near 6.8%.
PINK1 expr mod = changes PINK1 expression. PINK1 immunofluorescence, high-content cytometry, 24 h. Potency, µM (titrated, usually from 76.6 µM), for the others: at the top dose activation (PINK1 increase), hits mostly activators. hit rate 0.2% among 410,000. AID 624263; active = well fitted activation curve with a large enough effect; inconclusive = small, poorly fitted or top-dose-only effect; cell line not stated here; note: % of control where 0% means no effect; nearly all actives have a fitted effect of over 65% in size
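Compound titrations (5 concentrations, 24 h) on a stable cell line; DMSO and CCCP controls. Endpoint: fixed-cell PINK1 immunofluorescence with mitochondrial, cell and nuclear markers, scanned by microplate cytometer.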
SW480 rereplic = DNA re-replication induction in SW480 cells | AID 624297 | Potency, µM (doses to about 46.1 µM), without a hit: top-dose re-replication activation, hits mostly activators | hit rate 1.8% among 340,000 | SW480 DNA re-replication, Hoechst DNA content imaging, 48 h; note: % of control where 0% means no effect; nearly all actives have a fitted effect of over 55% in size
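250 cells/well; 23 nL cpd via pin tool; 48 hr, 37 C, 5% CO2; Hoechst 40 min; imager read of total nuclear intensity, ex 405/em 500-530 nm.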
KB-3-1 cytotox = kills parental KB-3-1 adenocarcinoma cells | KB-3-1 viability, CellTiter-Glo ATP luminescence, 72 h | Potency, µM (doses to about 46.1 µM), most hits filed as cytotoxic | hit rate 1.4% among 400,000; note: % is set by controls: 0 for no effect and ±100 for the full control effect; nearly all actives have a fitted effect of over 60% in size
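KB-3-1 parental drug-naive adenocarcinoma cells in DMEM/10% FBS, incubated 72 h at 37 C with pin-transferred compounds across a concentration series. Viability by CellTiter-Glo luminescence; concentration-response curves fitted after normalization.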
KB-V1 cytotox = kills drug-selected multidrug resistant KB-V1 cells; KB-V1 MDR cells viability, CellTiter-Glo, 72 h; hit rate 3.4% among 400,000; AID 1347076; Potency, µM (highest dose often 46.1 µM), actives largely listed as cytotoxic; note: % is set by controls: 0 for no effect and ±100 for the full control effect; nearly all actives have a fitted effect of over 60% in size
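KB-V1 MDR subline cells in DMEM (phenol-red free, 10% FBS) exposed to compounds in qHTS concentration series for 72 h at 37 degrees C. Viability read by CellTiter-Glo luminescence; concentration-effect curves fitted after normalization and correction.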
PTAP TSG101 blk = blocks PTAP/TSG101 interaction to inhibit HIV-1 budding. Q99816. Fluorescence polarization, FITC-PTAP peptide / Tsg101 binding. Potency, µM (titrated, usually from 115 µM), for the others: top-dose activity change, negative = inhibition, actives largely listed as inhibitors. 340,000 tested, under 10 active. AID 493005; active = well fitted inhibition curve with a large enough effect in the main read-out, with a control signal flat, not every such curve was filed as active; inconclusive = small, poorly fitted or top-dose-only effect, or effect the other way, or a change in a side signal; inactive = no such curve, though single readings can be large or run the other way; note: % of control where 0% means no effect
Target sequence (Q99816 whole entry, looked up): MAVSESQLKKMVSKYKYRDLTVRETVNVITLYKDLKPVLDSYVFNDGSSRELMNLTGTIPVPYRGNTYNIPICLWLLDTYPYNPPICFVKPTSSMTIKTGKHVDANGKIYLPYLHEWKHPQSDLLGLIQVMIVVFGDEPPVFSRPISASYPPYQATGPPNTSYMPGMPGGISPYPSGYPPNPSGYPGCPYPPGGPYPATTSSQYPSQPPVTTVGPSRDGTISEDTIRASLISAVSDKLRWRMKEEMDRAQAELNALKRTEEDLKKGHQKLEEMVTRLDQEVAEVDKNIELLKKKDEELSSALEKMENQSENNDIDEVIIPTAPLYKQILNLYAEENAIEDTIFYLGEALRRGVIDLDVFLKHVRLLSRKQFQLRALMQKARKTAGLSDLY
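Steps: Tsg101 binding domain dispensed (10 uM final), compounds pinned in DMSO, FITC-labeled PTAP-motif peptide added (50 nM final); after 20 min binding at room temperature, polarization measured.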
MCF10A rerep = DNA re-replication induction in MCF 10a cells | AID 624296 | MCF 10A DNA re-replication, Hoechst nuclear intensity, 48 h | hit rate 2.9% among 350,000 | Potency, µM (titrated, usually from 46.1 µM), for inactives: at the top dose activity, positive = re-replication, most hits filed as activators; note: % of control where 0% means no effect; nearly all actives have a fitted effect of over 50% in size
* = called active by the depositor; ! = a repeat was not active; [ ] = another dose, or the depositor's remark. Unless noted, calls come from the whole dose curve; as a rule, active = well fitted curve in the direction sought with a large enough effect; inconclusive = small, poorly fitted or top-dose-only effect, or another doubt; inactive = no such curve, though single readings can be large; an effect the other way counts as inactive or inconclusive. Potency is the fitted concentration of half-maximal effect.

CC(C)(C)C1=CC(=Nc2ccccc2N)C=C(C(C)(C)C)C1=O was read as PINK1 expr mod 15%, SW480 rereplic inconclusive, KB-3-1 cytotox inconclusive, KB-V1 cytotox inconclusive, PTAP TSG101 blk -1% and MCF10A rerep -6%.
For COc1ccc(NC(=O)C2CCCN(S(=O)(=O)c3c(C)n[nH]c3C)C2)cc1OC (stereo unspecified) the results were PINK1 expr mod 2%, SW480 rereplic -4%, KB-3-1 cytotox inactive, KB-V1 cytotox inactive, PTAP TSG101 blk 2% and MCF10A rerep 2.1µM*.
For CCCn1c(=O)c2sccc2n2c(CCCC(=O)N3CCN(c4ccccc4)CC3)nnc12 the results were PINK1 expr mod 1%.
`Cc1ccc(Cn2ccsc2=NC(=O)CCl)cc1` gave PINK1 expr mod -2%, SW480 rereplic 95%[1.84 µM], KB-3-1 cytotox 21µM*, KB-V1 cytotox inconclusive, PTAP TSG101 blk -8% and MCF10A rerep inconclusive.
`Cc1ccc(/C=C(\C#N)c2nc(-c3ccc(-c4ccccc4)cc3)cs2)cc1` gave PINK1 expr mod 2%, KB-3-1 cytotox inactive and KB-V1 cytotox inconclusive.
`O=C(Nc1ccccc1)c1ccccc1Oc1ccc(C(F)(F)F)cc1[N+](=O)[O-]` gave PINK1 expr mod 5%, SW480 rereplic 0%, KB-3-1 cytotox inconclusive, KB-V1 cytotox inconclusive, PTAP TSG101 blk -3% and MCF10A rerep 7%.
Screening Cc1nc2ccccc2n1CC(=O)NCc1ccccc1 returned PINK1 expr mod 2%[38.3 µM], SW480 rereplic 1%, KB-3-1 cytotox inconclusive, KB-V1 cytotox 6.5µM* and MCF10A rerep -6%.
`CCOC(=O)c1c(NC(=O)Cc2ccccc2)sc2c1CCN(CC)C2` gave PINK1 expr mod 0%, SW480 rereplic 1%, KB-3-1 cytotox inactive, KB-V1 cytotox inactive, PTAP TSG101 blk -5% and MCF10A rerep 29%.
For Cc1cc(C)n(-c2nc(NCCN(C)C)c3c4c(sc3n2)COC(C)(C)C4)n1 the results were PINK1 expr mod 0%, SW480 rereplic inconclusive, KB-3-1 cytotox inactive, KB-V1 cytotox inactive, PTAP TSG101 blk -10% and MCF10A rerep inconclusive.
Cc1cc(=O)n2[nH]c(N)c(N=Nc3ccccc3F)c2n1 was read as PINK1 expr mod -2%, SW480 rereplic -4%, KB-3-1 cytotox 21µM*, KB-V1 cytotox inconclusive, PTAP TSG101 blk -3% and MCF10A rerep inconclusive.
For Cc1ccc(-c2noc(C3CCCN(C(=O)c4cccc(F)c4)C3)n2)cc1 (stereo unspecified) the results were PINK1 expr mod 1%, SW480 rereplic -1%, KB-3-1 cytotox inactive, KB-V1 cytotox inactive, PTAP TSG101 blk -2% and MCF10A rerep 15%.
Screening COc1ccc(NC(=O)CSc2nnc(-c3ccccn3)n2-c2ccccc2)cc1OC returned PINK1 expr mod -3%[38.3 µM], SW480 rereplic -7%, KB-3-1 cytotox inactive, KB-V1 cytotox 15µM*, PTAP TSG101 blk -4% and MCF10A rerep -4%.
COc1c(O)cc(O)c2c(=O)cc(-c3ccccc3)oc12 was read as PINK1 expr mod 1%, SW480 rereplic -4%, KB-3-1 cytotox inactive, KB-V1 cytotox inconclusive, PTAP TSG101 blk -1% and MCF10A rerep 16µM*.
For CN(Cc1cnn(Cc2ccccc2)c1)C(=O)c1cccc(S(=O)(=O)N2CCOCC2)c1 the results were PINK1 expr mod 11%, SW480 rereplic 18µM*, KB-3-1 cytotox 15µM*, KB-V1 cytotox inactive, PTAP TSG101 blk -3% and MCF10A rerep inconclusive.
For COc1ccc(CC(=O)NCC2(N3CCCCC3)CCCCC2)cc1 the results were PINK1 expr mod 2%, SW480 rereplic 23µM*, KB-3-1 cytotox inactive, KB-V1 cytotox inactive, PTAP TSG101 blk -4% and MCF10A rerep inconclusive.
Cc1ccc(Sc2ccc(N3CCC(C(=O)Nc4cc(C)cc(C)c4)CC3)nn2)cc1 was read as PINK1 expr mod 0%, KB-3-1 cytotox inactive and KB-V1 cytotox inactive.
`O=[N+]([O-])c1ccc(/C=N/Nc2nc(N3CCCC3)nc(N3CCCC3)n2)o1` gave PINK1 expr mod 0%[38.3 µM], SW480 rereplic -2%, KB-3-1 cytotox inactive, KB-V1 cytotox 21µM*, PTAP TSG101 blk -3% and MCF10A rerep 0%.
`Cc1cc(CC(C)C)n(-c2nc3ccccc3c(=O)n2OCC(=O)N(C)C)n1` gave PINK1 expr mod 0%, SW480 rereplic -3%, KB-3-1 cytotox inactive, KB-V1 cytotox inactive, PTAP TSG101 blk 0% and MCF10A rerep 3%.
CC(=O)c1ccc(F)c(-c2cc(C)cc3c2OC(CNC(=O)C[C@@H]2C[C@@H](C)NC(=S)N2)C3)c1 (stereo partly specified) was read as PINK1 expr mod 0%.
`CC(C)n1cc(/C=C/c2cc[n+](C)cc2)c2ccccc21` gave PINK1 expr mod 40µM*, SW480 rereplic 18µM*, KB-3-1 cytotox 1.3µM*, KB-V1 cytotox inactive, PTAP TSG101 blk inconclusive and MCF10A rerep 6.5µM*.
Screening CC1=C(C(=O)OCC(C)C)C(c2cc3c(cc2Br)OCO3)NC(=O)N1C (stereo unspecified) returned PINK1 expr mod 3%, SW480 rereplic -2%, KB-3-1 cytotox inactive, KB-V1 cytotox inactive, PTAP TSG101 blk -6% and MCF10A rerep 2%.
Screening COc1cccc(NC(=O)CSc2nc3ccccc3c(=O)n2Cc2cccs2)c1 returned PINK1 expr mod 2%, SW480 rereplic 5%, KB-3-1 cytotox inactive, KB-V1 cytotox 5.2µM*, PTAP TSG101 blk -2% and MCF10A rerep 9%.
`O=[N+]([O-])c1ccc(/C=N/NC(=S)Nc2ccccc2F)o1` gave PINK1 expr mod -1%, SW480 rereplic 13%, KB-3-1 cytotox inactive, KB-V1 cytotox inactive, PTAP TSG101 blk -7% and MCF10A rerep -10%.
Screening COC(=O)c1cccc(Nc2c(-c3ccc(OC)cc3)nc3nc[nH]n23)c1 returned PINK1 expr mod 6%, KB-3-1 cytotox inactive and KB-V1 cytotox inactive.
For COc1ccc(/C=N/N2C(=N)SCC2=O)cc1 the results were PINK1 expr mod 0%, SW480 rereplic 0%, KB-3-1 cytotox 7.3µM*, KB-V1 cytotox 2.6µM*, PTAP TSG101 blk 2% and MCF10A rerep 13%.
For COc1ccc(CCNC(=O)Cc2ccc(OCc3ccccc3)c(OC)c2[N+](=O)[O-])cc1OCc1ccccc1 the results were PINK1 expr mod -2%, SW480 rereplic -6%, KB-3-1 cytotox inconclusive, KB-V1 cytotox 2.6µM*, PTAP TSG101 blk 0% and MCF10A rerep inconclusive.
O=C(N/N=C/c1cn(-c2ccccc2)nc1-c1cccnc1)c1ccccc1 was read as PINK1 expr mod -1%, SW480 rereplic inconclusive, KB-3-1 cytotox inactive, KB-V1 cytotox inactive, PTAP TSG101 blk -2% and MCF10A rerep 12µM*.
